# Compound activity as filed in PubChem.
# FID counter: displaces DNA intercalator in HCV helicase counter-screen. DNA fluorescent intercalator displacement, fluorescence. inhibition, % at 7.9 µM. hit rate 0.17% among 290,000; in the data active = inhibition above about 37%;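 also: 0% = vehicle and 100% = reference compound; higher means more ethidium bromide displaced from hairpin DNA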
# IEC-6 tox: kills IEC-6 intestinal cells in KLF5 counter-screen; IEC-6 cytotoxicity, luminescence viability; inhibition, % at 5 µM; hit rate 0.78% among 290,000;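 also: 0% = plate median of test compound wells and 100% = cytotoxic reference compound wells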
# Ba/F3 V617F tox: reduce viability of Ba/F3 cells dependent on JAK2V617F; hit rate 1.1% among 220,000; inhibition, % at 5.6 µM; Ba/F3 EpoR-JAK2V617F viability, ATP luminescence;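 active = inhibition above the campaign mean plus 3 SD over all tested compounds, cut at about 24% in these data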;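 also: cytokine-independent growth of Ba/F3 cells driven by EpoR plus mutant JAK2; 0% = DMSO-treated cells and 100% = JAK inhibitor I control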
# KLF5 inh: kruppel-like factor 5 inhibition | hit rate 0.23% among 290,000 | inhibition, % at 5 µM | DLD-1 KLF5 promoter-luciferase reporter, luminescence | AID 1700;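 active = inhibition above a per-plate limit of that plate's mean compound inhibition plus 3 SD, cut at about 60% in these data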;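 also: 0% = DMSO wells and 100% = LY294002 at 200 µM; higher means less KLF5 promoter-driven luciferase light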
# GPR7 antag: antagonists of human GPR7 (neuropeptides B/W receptor 1); GPR7-expressing cells, fluorescence antagonist assay; hit rate 1.1% among 290,000; P48145; inhibition, % at 4.4 µM; in the data active = inhibition above about 16%, passing the limit was not always enough;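 also: cells stimulated with the agonist NPW; 0% = agonist with vehicle and 100% = vehicle without agonist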
# Target sequence (P48145 whole entry, looked up): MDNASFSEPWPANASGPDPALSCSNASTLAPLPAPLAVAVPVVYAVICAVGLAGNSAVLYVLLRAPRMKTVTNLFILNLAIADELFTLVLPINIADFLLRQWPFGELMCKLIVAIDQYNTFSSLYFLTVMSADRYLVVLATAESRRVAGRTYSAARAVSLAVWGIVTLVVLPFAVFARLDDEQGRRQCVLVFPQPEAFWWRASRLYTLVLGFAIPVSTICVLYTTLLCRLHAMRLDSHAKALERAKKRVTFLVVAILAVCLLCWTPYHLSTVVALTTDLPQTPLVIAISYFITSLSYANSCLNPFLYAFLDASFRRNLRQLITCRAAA
# BaF3 parental: counter-screen for JAK2V617F inhibitors: parental Ba/F3 viability inhibitors | CellTiter-Glo ATP luminescence | inhibition, % at 5.6 µM | hit rate 1.1% among 220,000 | AID 1486;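 active = inhibition above a per-campaign cutoff, the mean inhibition of all tested compounds plus 3 SD, cut at about 27% in these data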;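 also: 0% = DMSO wells and 100% = JAK Inhibitor I control wells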
# GPR7 antag conf: human GPR7 antagonism, confirmation assay | hit rate 52% among 2,400 | GPR7-expressing cells, calcium fluorescence antagonist mode | inhibition, % at 4.4 µM | shares compounds with GPR7 antag; in the data active = inhibition above about 24%;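 also: stimulated with the GPR7 agonist NPW; 0% = agonist plus vehicle and 100% = vehicle alone without agonist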
# MCHR1 antag: antagonizes human MCHR1, a GPR7 antagonist counter-screen | inhibition, % at 4.4 µM | shares compounds with GPR7 antag | hit rate 62% among 2,400 | MCHR1-expressing cells, fluorescence antagonist assay;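 also: 0% = vehicle with agonist and 100% = vehicle without agonist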
# Numbers without * were called inactive; x = not tested or not shown. This is a sample that favours compounds with a hit; in the whole collection about 2.6% have one here. Rule as the data show it, unless noted: active = inhibition above about 22%; inactive = the rest.
SMILES,FID counter,IEC-6 tox,Ba/F3 V617F tox,KLF5 inh,GPR7 antag,BaF3 parental,GPR7 antag conf,MCHR1 antag
O=C(Nc1nc2c(s1)CN(Cc1ccccc1)CC2)C1CCC1,-7,-12,1,-41,4,5,x,x
CCc1ccc(CNC(=O)CCC(=O)N2Cc3cccc(OC)c3Oc3ncccc32)cc1,-65,-5,x,-11,23*,x,3,-5
CCOC(=O)c1sc(NNC(=O)c2ccc(C)cc2)nc1C,-21,1,-6,-34,-6,1,x,x
CCCCC(Nc1ncnc2ccccc12)C(=O)O (configuration not stated),-4,0,-2,-42,23*,4,-6,-9
O=c1c2cc(NC(=S)NCCCN3CCC(Cc4ccccc4)CC3)ccc2nc2n1CCCCC2,20,2,3,-41,22*,14,52*,73*
COC(=O)Nc1ccc(SCC(=O)c2cccc([N+](=O)[O-])c2)cc1,11,0,x,-15,23*,x,20,60*
COc1ccc(NC(=O)c2ccccn2)cc1OC,-2,0,0,-58,-1,6,x,x
O=[N+]([O-])c1cccc(N/N=C/c2ccc(N3CCOCC3)cc2)c1,15,-3,x,-111,-2,x,x,x
O=C(O)c1cc(NC(=O)c2ccc([N+](=O)[O-])cc2)cc(NC(=O)c2ccc([N+](=O)[O-])cc2)c1,-8,-16,x,-47,-9,x,x,x
CCC1(C)Cc2c(sc3nc(SC)nc(NCCN(C)C)c23)CO1 (configuration not stated),36,1,10,-38,26*,10,9,14
O=C(NCCCC1CCCC1)C1CCC(=O)N(Cc2ccc(Cl)cc2)C1 (configuration not stated),-43,-8,x,-27,28*,x,4,-6
COc1ccc(Cn2c(=O)[nH]c3cc(C(=O)Nc4ccccc4C)ccc32)cc1,-27,-5,x,-4,-8,x,x,x
COc1ccc(CCNC(=O)N2c3ccccc3Sc3ccccc32)cc1,-14,3,5,-5,42*,8,45*,77*
CCc1ccc(Nc2n[n+](-c3ccccc3)c(-c3ccc(OCc4ccccc4)cc3)s2)cc1,7,1,x,-19,68*,x,53*,59*
COc1cc(CNCc2cccs2)ccc1OCC(N)=O,-2,8,-3,-32,-2,1,x,x
CN(CC(=O)NCc1ccc(F)cc1)CC(=O)Nc1ccc(Cl)c(C(F)(F)F)c1,-12,7,x,-8,28*,x,27*,61*
COc1ccc(CCNC(=O)COC(=O)c2ccc(Br)o2)cc1,-13,0,5,-9,-1,6,x,x
CCc1ccccc1NC(=O)C1CCCN(c2ncnc3onc(-c4ccc(F)cc4)c23)C1 (configuration not stated),-40,-2,x,17,29*,x,16,22*
Cc1cc(NS(=O)(=O)c2ccc(NC(=O)COc3c(C)cc(Br)cc3C)cc2)no1,-43,2,x,-1,-13,x,x,x
Cc1cc(Br)ccc1SCC(=O)OCC(=O)NC1CC1,-13,-4,0,-34,-1,5,x,x
CN(C)c1ccc(/C=C(\C#N)C(=O)Nc2nc3c(s2)CCN(Cc2ccccc2)C3)cc1,-12,0,8,-8,26*,7,33*,31*
CCOC(=O)c1c(CSCc2ccccc2)oc2ccc(O)c(CN(C)C)c12,31,-4,1,-37,40*,1,40*,68*
CC(C)(C)c1ccc(C(=O)NCCOc2ccccc2)cc1,-28,-8,x,28,1,x,x,x
CC1CN(c2ccc([N+](=O)[O-])c(NCCOc3ccc(Cl)cc3)c2)CC(C)N1 (configuration not stated),32,-2,x,-16,38*,x,62*,69*
Cc1ccc(Oc2ccccc2NC(=O)CN2C(=O)NC3(CCCC3)C2=O)cc1,-33,-3,x,-8,29*,x,-11,1
SMILES,FID counter,IEC-6 tox,Ba/F3 V617F tox,KLF5 inh,GPR7 antag,BaF3 parental,GPR7 antag conf,MCHR1 antag
CCOC(=O)CNC(c1ccccc1)c1cc(Br)ccc1NC(C)=O (configuration not stated),17,1,-2,-2,36*,-2,30*,12
c1ccc2c(-c3[nH]ncc3CNCCCn3ncc4ccccc43)cccc2c1,31,-4,16,1,22*,13,27*,52*
FC(F)Sc1ccc(NC(=S)NCC2CCCCC2)cc1,-7,-2,-1,-42,34*,4,58*,75*
CCc1ccc(CNC(=O)Cn2nc(-c3ccccc3)ccc2=O)cc1,-28,1,-3,-32,31*,1,13,0
Cc1ccccc1N(C(=O)c1csnn1)C(C(=O)NC(C)(C)C)c1ccncc1 (configuration not stated),-3,-3,0,7,-5,3,x,x
CN(CC(=O)Nc1ccccc1Br)C(=O)CCc1ccccc1,-14,-2,x,-10,23*,x,2,-9
COc1ccc(OC)c(C2CC(=O)c3c([nH]c(C(=O)OCC4CCCO4)c3C)C2)c1 (configuration not stated),-13,0,-1,-34,-9,3,x,x
O=C(Cc1ccccc1)Nc1ccccc1C(=O)Nc1ccccc1,-19,4,1,-13,-10,3,x,x
Cc1ccc(Cl)cc1NC(=O)c1cc2ccccc2cc1O,4,-4,-6,-23,25*,0,54*,53*
COCc1cc(C)nc(SCC(=O)Nc2cccc3cccnc23)c1C#N,-2,-1,-2,-5,-3,3,x,x
CC(C)C(c1nnnn1C1CCCC1)N1CCOCC1 (configuration not stated),-3,-2,-1,-44,-3,3,x,x
CCC(C)Sc1nnc(Cc2cc(=O)[nH]c(=O)[nH]2)n1-c1ccc(OC)cc1 (configuration not stated),-13,-7,-3,-14,-5,5,x,x
COc1ccccc1C(=O)Nc1ccc2c(C)cc(=O)oc2c1,-18,2,x,-170,42*,x,14,11
CCC(=O)Nc1ccc2c(c1)nc1n2CCN(C2CCCCC2)C1,-3,-4,-4,-8,2,-3,x,x
